# PKA-R2B activ: activators of PKA-R2B holoenzyme, primary screen, biochemical, fluorescence polarization, Cy5-IP20, human. activation, % at 11.4 µM. cAMP-dependent protein kinase catalytic subunit beta (Homo sapiens) + cAMP-dependent …. actives 0.079% (n = 340,000). PKA-R2B holoenzyme dissociation; R2B truncated from residue 108, S112A mutant; 0% DMSO only, 100% 113 µM cGMP;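 active = activation above a cutoff set at the mean over all compounds plus 3 SD, cut at about 18% in these data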;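 also: higher means more holoenzyme dissociation and a rise in polarization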
# Rtt109 Vps75: inhibitors of C. albicans Rtt109/Vps75 HAT, primary screen, biochemical, ThioGlo CoA-SH fluorescence, plate reader. inhibition, % at 34.9 µM. AID 540336, 2011. actives 0.16% (n = 330,000). Histone acetyltransferase RTT109 (Candida albicans (strain SC5314 / ATCC MYA-2876)), …. purified Rtt109/Vps75, 4 h;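 active = inhibition of at least 50% in every replicate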
# HDAC3 inhib: HDAC3 deacetylase inhibitors, primary screen, biochemical, fluorescence, cell-free homogeneous. Histone deacetylase 3 (Homo sapiens), O15379. recombinant HDAC3, fluorogenic peptide/trypsin coupled. inhibition, % at 8.3 µM. actives 0.15% (n = 320,000); in the data active = inhibition above about 26%, passing the limit was not always enough
# Target sequence (O15379 whole entry, looked up): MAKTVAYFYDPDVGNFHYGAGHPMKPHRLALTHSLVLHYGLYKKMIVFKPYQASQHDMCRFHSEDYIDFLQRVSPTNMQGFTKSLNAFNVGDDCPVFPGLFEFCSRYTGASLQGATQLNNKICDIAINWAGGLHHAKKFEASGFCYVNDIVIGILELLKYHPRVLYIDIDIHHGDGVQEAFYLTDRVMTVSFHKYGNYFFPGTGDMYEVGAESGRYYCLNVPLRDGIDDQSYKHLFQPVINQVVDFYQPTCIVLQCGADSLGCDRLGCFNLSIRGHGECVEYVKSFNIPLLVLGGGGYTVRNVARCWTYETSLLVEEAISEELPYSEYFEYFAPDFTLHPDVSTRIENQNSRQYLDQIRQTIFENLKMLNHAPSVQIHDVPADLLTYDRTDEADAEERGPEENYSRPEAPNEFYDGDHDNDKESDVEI
# PKA-R1A activ: activators of PKA-R1A holoenzyme, primary screen, biochemical, fluorescence polarization, Cy5-IP20, bovine R1A, mouse PKAc | PKA-R1A dissociation; scaled: DMSO 0%, 113 µM cGMP 100% | activation, % at 11.4 µM | actives 0.083% (n = 340,000) | AID 504707, 2011;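 active = percent activation above the mean of all tested compounds plus 3 SD, cut at about 19% in these data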;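 also: higher means more PKAc released from R1A so a rise in polarization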
# R2B FP artifact: fluorescence polarization artefacts, biochemical, artefact control for PKA-R2B activator project; shares compounds with PKA-R2B activ; FP artifact counterscreen; activation, % at 11.4 µM; actives 6% (n = 270); AID 504796, 2011; in the data active = activation above about 20%;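 also: Cy5 labelled IP20 peptide probe with compound but no PKA protein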
# PKA-R2B confirm: activators of PKA-R2B holoenzyme, confirmation, biochemical, fluorescence polarization, human. activation, % at 11.4 µM. PKA-R2B complex, activation. shares compounds with PKA-R2B activ. actives 9% (n = 270). AID 504797, 2011; in the data active = activation above about 19%
# * hit, by the source's call; · = not tested or not shown; ! = not active in a repeat. Hits are enriched below; roughly 0.43% of the tested compounds scored in any of these assays.
SMILES,PKA-R2B activ,Rtt109 Vps75,HDAC3 inhib,PKA-R1A activ,others
CC(Oc1ccc(Cl)cc1Cl)c1ccn[nH]1 (stereo not drawn),-17,7,5,-12,
Cc1ccc(NC2CCCN(C(=O)c3cc4ncccn4n3)C2)cc1C (stereo not drawn),0,-7,3,-5,
Cc1nn(C(=O)c2ccccc2)c2c1C(=O)CC(C)(C)C2,1,2,91*,-13,
COCCN1C=C2C(=O)C(C)(OC(=O)CCC(=O)OC)C(=O)C=C2C=C1C1CC1 (stereo not drawn),20*,2,4,0,R2B FP artifact=2;PKA-R2B confirm=-3
COc1ccc(OC)c(C(=O)NC(CC(N)=O)c2ccc(N3CCN(c4ccccn4)CC3)c([N+](=O)[O-])c2)c1 (stereo not drawn),21*,-8,5,-4,R2B FP artifact=-3;PKA-R2B confirm=2
CCS(=O)(=O)N1Cc2ccccc2CC1C(=O)N(C)Cc1ccc(OC)c(F)c1 (stereo not drawn),6,-6,-13,-7,
CCN1/C(=C/C=C/C=C/C=C/c2sc3ccccc3[n+]2CC)Sc2ccccc21,2,1,6,-1,
CCOc1cc(/C=N/n2c(C)nc3ccccc3c2=O)ccc1O,20*,-9,-9,-10,R2B FP artifact=2;PKA-R2B confirm=3
NS(=O)(=O)c1ccc(CCNC(=O)c2ccc(S(=O)(=O)N3CCCCC3)cc2)cc1,-13,1,-3,7,
CC(=O)NNC(=O)c1cc2sccc2s1,-12,-1,-5,7,
CCOC(=O)c1ccc(-c2cc(C)no2)[nH]1,-7,-16,0,2,
C#CCNC(=O)C1=C[C@@H](c2ccc3c(c2)OCO3)C[C@@H](OCc2ccc(CO)cc2)O1,21*,-4,3,0,R2B FP artifact=0;PKA-R2B confirm=-2
Cc1cccc2sc(N(CCCN(C)C)C(=O)CN3C(=O)c4ccccc4C3=O)nc12,2,-2,3,-3,
C=CCNC(=O)c1ccc(-c2nc3ccccc3nc2-c2ccccc2)cc1,22*,0,-2,2,R2B FP artifact=-1;PKA-R2B confirm=4
O=C(COC(=O)CCNS(=O)(=O)c1ccccc1)NC1CC1,19*,9,1,-2,R2B FP artifact=4;PKA-R2B confirm=0
N#CCc1cc2ccc3cccc4ccc(c1)c2c34,-12,-19,-2,-9,
O=C(CNC(=O)c1cccc(Br)c1)N/N=C/c1cccs1,-13,59*,2,1,
CC(C)(C)c1ccc(C(=O)NCC(=O)N/N=C/c2cccs2)cc1,0,-1,2,-10,
O=C(O)CC(Cc1ccc(Cl)cc1)C(=O)Nc1ccc([N+](=O)[O-])cc1 (stereo not drawn),19*,·,1,3,R2B FP artifact=-4;PKA-R2B confirm=-1
CC(=O)c1ccc(N2CCCC2)c(F)c1,·,·,7,·,
CCOc1cc(/C=C2\N=C(C)OC2=O)cc(Cl)c1OCC(=O)OC,-7,-3,48*,0,
COc1ccc(N2CCN(C(=O)c3ccc(OCc4c(C)noc4C)c(OC)c3)CC2)cc1,20*,4,2,1,R2B FP artifact=3;PKA-R2B confirm=2
CCC(C)C(=O)Nc1ccc([N+](=O)[O-])cc1OC (stereo not drawn),-4,0,7,0,
O=C1NCCCN1C1OC(CO)C(O)C1O (stereo not drawn),22*,·,·,11,R2B FP artifact=6;PKA-R2B confirm=6
Cc1ccc(C(=O)CCS(=O)(=O)c2ccc(Br)cc2)cc1,-4,0,-1,1,
SMILES,PKA-R2B activ,Rtt109 Vps75,HDAC3 inhib,PKA-R1A activ,others
Cc1cc(C(=O)OCC(=O)N(CC(C)C)c2c(N)n(Cc3ccccc3)c(=O)[nH]c2=O)c(C)o1,-14,0,-4,-7,
CCOc1ccc(N2C(=O)CSC2c2ccncc2)cc1 (stereo not drawn),3,63*,3,-2,
Cc1ccnc(SCC(=O)Nc2sc3c(c2C#N)CCC(C(C)(C)C)C3)n1 (stereo not drawn),-1,-3,-8,6,
Cc1ccc(C(=O)NCC(=O)NCC(c2ccco2)N2CCCCC2)cc1C (stereo not drawn),-3,56*,·,-1,
Cc1c(C(=O)Nc2ccc(OC(F)(F)F)cc2)sc2nc3n(c(=O)c12)CCC3,12,3,-1,-4,
CS(=O)(=O)c1ncc(Cl)c(C(=O)Nc2ccc(N3CCOCC3)cc2)n1,3,110*,·,1,
CCOc1ccc(NC(=O)CSc2nnnn2-c2ccc(C(N)=O)cc2)cc1,21*,4,-6,-13,R2B FP artifact=2;PKA-R2B confirm=-1
CN1CCN(c2nc3c(c(=O)[nH]c(=O)n3C)n2Cc2ccc(Cl)cc2)CC1,5,67*,-7,0,
Cc1c(C(=O)Nc2ccccc2F)sc2ncn(CC(=O)N3CCOCC3)c(=O)c12,-3,-2,4,-2,
CN(C)c1ccc(N=Nc2ccc(S(=O)(=O)O)cc2)c2ccccc12,30*,40,13,-8,R2B FP artifact=-2;PKA-R2B confirm=11
O=C(CSC1=NC2(CCCCC2)N=C1c1ccccc1)Nc1ccc2c(c1)OCCO2,-1,170*,-2,-1,
COc1ccc(N2C(S)=C(C#N)C(=O)NC2c2ccc(OC)c(OC)c2)cc1 (stereo not drawn),-2,110*,5,-2,
CCOC(=O)c1c(CSC(=N)N)n(-c2ccc(C)cc2)c2cc(Br)c(OC(C)=O)cc12,13,3,-1,1,
COc1ccc(C2NC(=O)C(C#N)=C(S)N2c2ccc(C)cc2)cc1OC (stereo not drawn),-7,24,5,4,
COc1cccc(-c2nn(C)c3sc(C(=O)N4CCOCC4)cc23)c1,-3,21,4,-7,
C=CCNC(=O)c1ccc(-c2nc(-c3ccccc3)cs2)cc1,4,2,-10,-7,
CCOC(=O)c1ccc(N(C(=O)CNC(=O)c2ccco2)C(C(=O)NCC2CCCO2)c2ccc(OC)c(OC)c2)cc1 (stereo not drawn),19*,-1,6,7,R2B FP artifact=2;PKA-R2B confirm=-2
CCOc1ccc(CC2NCCc3cc(OCC)c(OCC)cc32)cc1OCC (stereo not drawn),20*,2,·,8,R2B FP artifact=2;PKA-R2B confirm=5
COc1cccc(CNC(=O)CCSCc2ccccc2F)c1,20*,2,6,5,R2B FP artifact=-2;PKA-R2B confirm=-1
Cc1onc(-c2ccccc2)c1C(=O)Nc1ccc(Br)cc1Cl,19*,10,-2,2,R2B FP artifact=6;PKA-R2B confirm=0
CC(=O)c1ccc(OCC(=O)Nc2nnc(C3CC3)s2)cc1,20*,·,·,0,R2B FP artifact=5;PKA-R2B confirm=2
CC(Sc1ccc(S(=O)(=O)N(C)C)cn1)C(=O)NC1CCCC1 (stereo not drawn),-1,-1,-1,-17,
CC1=NN(c2nc(-c3ccc(Cl)cc3)cs2)C(=O)C1,20*,10,-3,6,R2B FP artifact=0;PKA-R2B confirm=4
CC(C(=O)Nc1cccc(S(=O)(=O)N2CCOCC2)c1)N1CCN(c2ccc(F)cc2)CC1 (stereo not drawn),1,1,-5,-1,
O=S(=O)(NCC(c1cccs1)N1CCc2ccccc2C1)c1ccccc1 (stereo not drawn),-13,11,-4,-6,

# High-throughput results: PubChem BioAssay, several laboratories
